Results: the supplement of paper PMC11732987, “Enantioselective OTUD7B fragment discovery through chemoproteomics screening and high-throughput optimisation” (Communications Chemistry, 2025)

Tests used:
Test in all cases: log2 ratio of Biotin-Ahx-Ub-VS probe labelling (fragment/DMSO); higher = less target engagement (more negative = stronger competition), active = hit call of the paper (q ≤ 0.05, log2 ratio ≤ -1)
Conditions in all cases: compound concentration: 200 uM; treatment time: 3 h
ALG13 = target: T1, ALG13 (UniProt Q9NP73)
T1 sequence (whole entry): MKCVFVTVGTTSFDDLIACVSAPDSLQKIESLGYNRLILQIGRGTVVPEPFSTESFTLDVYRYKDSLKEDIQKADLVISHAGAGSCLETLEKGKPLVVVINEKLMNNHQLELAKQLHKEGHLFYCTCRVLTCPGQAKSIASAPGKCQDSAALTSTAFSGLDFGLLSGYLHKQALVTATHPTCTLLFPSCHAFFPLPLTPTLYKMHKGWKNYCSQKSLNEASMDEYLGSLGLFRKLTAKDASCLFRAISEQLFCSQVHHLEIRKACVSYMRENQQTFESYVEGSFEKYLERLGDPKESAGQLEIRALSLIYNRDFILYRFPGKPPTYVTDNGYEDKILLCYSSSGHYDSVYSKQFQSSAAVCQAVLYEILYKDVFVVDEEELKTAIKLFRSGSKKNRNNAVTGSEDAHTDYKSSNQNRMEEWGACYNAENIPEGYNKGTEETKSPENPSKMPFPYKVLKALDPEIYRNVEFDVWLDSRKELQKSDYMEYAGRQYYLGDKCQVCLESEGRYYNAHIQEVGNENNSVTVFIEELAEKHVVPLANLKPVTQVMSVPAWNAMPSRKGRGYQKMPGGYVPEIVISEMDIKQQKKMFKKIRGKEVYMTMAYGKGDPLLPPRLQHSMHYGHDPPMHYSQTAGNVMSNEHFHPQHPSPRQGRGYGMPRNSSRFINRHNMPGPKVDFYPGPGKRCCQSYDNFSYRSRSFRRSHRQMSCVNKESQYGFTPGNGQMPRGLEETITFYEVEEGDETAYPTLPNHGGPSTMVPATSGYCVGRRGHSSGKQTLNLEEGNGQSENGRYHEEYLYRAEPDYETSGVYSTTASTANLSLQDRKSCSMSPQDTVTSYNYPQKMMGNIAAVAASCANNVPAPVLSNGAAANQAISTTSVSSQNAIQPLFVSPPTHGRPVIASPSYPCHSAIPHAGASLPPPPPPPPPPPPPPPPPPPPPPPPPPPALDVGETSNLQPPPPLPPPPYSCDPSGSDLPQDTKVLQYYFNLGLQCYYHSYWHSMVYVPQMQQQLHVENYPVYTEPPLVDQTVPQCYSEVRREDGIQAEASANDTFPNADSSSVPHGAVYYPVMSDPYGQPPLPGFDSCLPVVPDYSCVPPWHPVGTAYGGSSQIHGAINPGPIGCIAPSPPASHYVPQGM
How it was run: (§1)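 Triplicate samples of HEK293T lysate, 495 µg each, received fragment at 200 µM or vehicle for 3 h, followed by Biotin-Ahx-Ub-VS (0.5 µM final) for 1 h. After NeutrAvidin enrichment of labelled DUBs and LysC/trypsin digestion, peptides were run by diaPASEF LC-MS/MS. The values are average log2 fragment/vehicle ratios from global-median-normalised Spectronaut label-free quantities, tested by unpaired t-test on proteins having ≥2 unique peptides.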

ATXN3 = ATXN3 (UniProt P54252)
Sequence of ATXN3 (P54252 whole entry): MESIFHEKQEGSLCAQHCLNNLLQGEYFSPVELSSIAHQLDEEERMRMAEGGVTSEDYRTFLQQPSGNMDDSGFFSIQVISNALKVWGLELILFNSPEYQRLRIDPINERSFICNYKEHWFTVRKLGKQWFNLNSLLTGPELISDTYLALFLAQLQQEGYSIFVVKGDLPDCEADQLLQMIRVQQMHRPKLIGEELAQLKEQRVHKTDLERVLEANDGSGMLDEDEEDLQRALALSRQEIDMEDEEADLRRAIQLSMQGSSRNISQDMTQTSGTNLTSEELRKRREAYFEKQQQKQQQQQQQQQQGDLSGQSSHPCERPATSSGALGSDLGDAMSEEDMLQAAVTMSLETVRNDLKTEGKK
How it was run: as §1

BAP1 = target: T2, BAP1 (UniProt Q92560)
T2 sequence (whole entry): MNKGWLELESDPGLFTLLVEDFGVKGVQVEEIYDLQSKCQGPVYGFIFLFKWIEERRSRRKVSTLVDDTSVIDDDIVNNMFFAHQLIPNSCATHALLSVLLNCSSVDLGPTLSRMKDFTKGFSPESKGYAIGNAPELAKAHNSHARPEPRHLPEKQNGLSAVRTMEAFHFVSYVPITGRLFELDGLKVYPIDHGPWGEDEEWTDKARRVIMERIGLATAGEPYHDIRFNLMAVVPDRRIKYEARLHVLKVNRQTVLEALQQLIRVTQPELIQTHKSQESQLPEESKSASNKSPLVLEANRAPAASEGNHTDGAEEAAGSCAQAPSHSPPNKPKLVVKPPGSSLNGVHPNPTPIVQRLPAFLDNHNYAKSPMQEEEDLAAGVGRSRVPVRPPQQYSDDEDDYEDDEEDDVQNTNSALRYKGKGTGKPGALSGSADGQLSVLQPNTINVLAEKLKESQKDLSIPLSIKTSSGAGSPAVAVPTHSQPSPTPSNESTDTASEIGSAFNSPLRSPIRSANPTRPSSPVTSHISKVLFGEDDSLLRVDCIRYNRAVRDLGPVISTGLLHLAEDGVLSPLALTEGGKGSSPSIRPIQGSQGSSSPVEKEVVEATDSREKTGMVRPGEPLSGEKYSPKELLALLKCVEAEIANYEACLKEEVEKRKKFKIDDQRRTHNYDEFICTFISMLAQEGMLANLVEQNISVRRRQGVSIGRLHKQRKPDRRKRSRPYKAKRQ
How it was run: as §1

EIF3F = EIF3F (UniProt O00303)
Sequence of EIF3F (O00303 whole entry): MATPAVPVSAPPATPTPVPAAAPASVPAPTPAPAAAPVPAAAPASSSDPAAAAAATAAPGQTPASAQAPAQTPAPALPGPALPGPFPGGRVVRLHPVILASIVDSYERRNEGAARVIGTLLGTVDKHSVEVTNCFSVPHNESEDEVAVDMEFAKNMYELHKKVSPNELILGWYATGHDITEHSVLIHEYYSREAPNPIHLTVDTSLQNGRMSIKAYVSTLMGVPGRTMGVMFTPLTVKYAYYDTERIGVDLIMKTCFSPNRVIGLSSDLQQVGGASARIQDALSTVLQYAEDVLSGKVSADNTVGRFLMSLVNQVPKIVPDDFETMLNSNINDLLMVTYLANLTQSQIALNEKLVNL
How it was run: as §1

EIF3H = EIF3H (UniProt O15372)
Sequence of EIF3H (O15372 whole entry): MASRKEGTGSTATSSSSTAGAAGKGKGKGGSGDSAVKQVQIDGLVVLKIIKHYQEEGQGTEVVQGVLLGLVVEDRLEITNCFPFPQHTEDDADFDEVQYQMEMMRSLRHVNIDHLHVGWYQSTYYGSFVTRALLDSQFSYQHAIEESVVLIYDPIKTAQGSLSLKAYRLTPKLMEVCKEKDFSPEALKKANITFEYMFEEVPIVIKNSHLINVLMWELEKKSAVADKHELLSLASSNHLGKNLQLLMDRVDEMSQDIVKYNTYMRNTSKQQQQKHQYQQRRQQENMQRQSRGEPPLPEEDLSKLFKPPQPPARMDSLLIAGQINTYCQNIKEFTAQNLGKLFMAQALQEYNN
How it was run: as §1

FAM105A = target: T3, FAM105A (UniProt Q9NUU6)
T3 sequence (whole entry): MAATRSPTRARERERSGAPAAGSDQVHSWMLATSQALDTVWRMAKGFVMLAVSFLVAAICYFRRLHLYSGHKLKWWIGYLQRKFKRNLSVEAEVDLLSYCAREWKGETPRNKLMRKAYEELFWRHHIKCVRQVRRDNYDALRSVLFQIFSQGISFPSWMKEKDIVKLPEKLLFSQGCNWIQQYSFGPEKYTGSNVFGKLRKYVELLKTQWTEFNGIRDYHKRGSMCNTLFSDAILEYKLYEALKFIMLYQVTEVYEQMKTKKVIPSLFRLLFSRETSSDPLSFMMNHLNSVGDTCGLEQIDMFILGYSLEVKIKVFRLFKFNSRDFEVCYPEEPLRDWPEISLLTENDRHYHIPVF
How it was run: as §1

OTUB1 = OTUB1 (UniProt Q96FW1)
Sequence of OTUB1 (Q96FW1 whole entry): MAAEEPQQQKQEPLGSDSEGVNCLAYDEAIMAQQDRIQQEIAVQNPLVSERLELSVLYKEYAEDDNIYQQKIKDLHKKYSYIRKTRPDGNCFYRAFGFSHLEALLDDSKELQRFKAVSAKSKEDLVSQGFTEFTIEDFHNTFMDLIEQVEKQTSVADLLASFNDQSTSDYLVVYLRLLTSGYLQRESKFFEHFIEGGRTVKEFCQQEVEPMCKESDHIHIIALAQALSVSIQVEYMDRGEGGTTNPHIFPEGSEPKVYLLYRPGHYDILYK
How it was run: as §1

OTUD4 = target: T4, OTUD4 (UniProt Q01804)
T4 sequence (whole entry): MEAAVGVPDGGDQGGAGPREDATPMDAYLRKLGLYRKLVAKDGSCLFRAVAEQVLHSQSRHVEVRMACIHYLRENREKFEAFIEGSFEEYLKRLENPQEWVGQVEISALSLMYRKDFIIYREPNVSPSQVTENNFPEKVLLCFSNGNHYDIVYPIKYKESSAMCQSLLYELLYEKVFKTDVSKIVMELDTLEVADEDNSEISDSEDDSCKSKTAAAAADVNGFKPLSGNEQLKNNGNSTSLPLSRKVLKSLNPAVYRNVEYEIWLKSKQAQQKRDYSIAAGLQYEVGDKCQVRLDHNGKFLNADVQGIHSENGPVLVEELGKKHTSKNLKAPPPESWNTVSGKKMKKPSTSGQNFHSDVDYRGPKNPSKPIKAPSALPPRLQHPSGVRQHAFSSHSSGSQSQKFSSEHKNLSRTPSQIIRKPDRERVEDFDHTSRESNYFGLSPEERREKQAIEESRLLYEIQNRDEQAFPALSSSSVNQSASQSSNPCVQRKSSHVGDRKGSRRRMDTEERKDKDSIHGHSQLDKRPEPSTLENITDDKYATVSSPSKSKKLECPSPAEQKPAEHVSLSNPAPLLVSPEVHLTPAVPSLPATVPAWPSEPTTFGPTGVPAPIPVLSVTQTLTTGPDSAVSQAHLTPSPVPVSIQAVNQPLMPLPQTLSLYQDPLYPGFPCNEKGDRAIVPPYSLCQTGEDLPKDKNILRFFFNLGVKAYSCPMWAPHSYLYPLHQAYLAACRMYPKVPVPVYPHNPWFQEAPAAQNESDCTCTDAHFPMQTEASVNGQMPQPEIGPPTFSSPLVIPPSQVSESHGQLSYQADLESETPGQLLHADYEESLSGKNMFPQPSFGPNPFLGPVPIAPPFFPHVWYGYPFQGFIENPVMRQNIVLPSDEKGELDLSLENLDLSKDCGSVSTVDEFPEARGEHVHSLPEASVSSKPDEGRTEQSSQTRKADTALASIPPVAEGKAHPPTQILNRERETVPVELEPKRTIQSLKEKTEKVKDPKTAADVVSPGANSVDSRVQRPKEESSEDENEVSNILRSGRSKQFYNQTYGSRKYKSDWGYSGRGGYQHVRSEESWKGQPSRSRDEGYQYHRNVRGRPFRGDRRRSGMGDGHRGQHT
How it was run: as §1

OTUD5 = target: T5, OTUD5 (UniProt Q96G74)
T5 sequence (whole entry): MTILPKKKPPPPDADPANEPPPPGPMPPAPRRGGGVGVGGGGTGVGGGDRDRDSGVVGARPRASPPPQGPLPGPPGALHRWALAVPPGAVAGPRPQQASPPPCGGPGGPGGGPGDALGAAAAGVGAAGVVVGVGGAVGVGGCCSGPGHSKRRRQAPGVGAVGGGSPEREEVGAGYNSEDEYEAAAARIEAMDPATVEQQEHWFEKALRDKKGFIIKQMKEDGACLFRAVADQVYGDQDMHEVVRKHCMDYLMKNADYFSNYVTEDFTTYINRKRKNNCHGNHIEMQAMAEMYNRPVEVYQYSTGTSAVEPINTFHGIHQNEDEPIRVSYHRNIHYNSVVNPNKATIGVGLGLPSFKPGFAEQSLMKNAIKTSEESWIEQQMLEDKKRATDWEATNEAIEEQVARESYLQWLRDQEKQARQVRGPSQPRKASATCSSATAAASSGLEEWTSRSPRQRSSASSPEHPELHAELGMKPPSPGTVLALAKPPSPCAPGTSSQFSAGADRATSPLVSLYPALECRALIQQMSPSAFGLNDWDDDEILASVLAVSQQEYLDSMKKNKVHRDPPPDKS
How it was run: as §1

Measured: log2 ratio of Biotin-Ahx-Ub-VS probe labelling

Cc1cc(NC(=O)CCl)n(-c2ccccc2)n1
inactive: ALG13 -0.0258 | ATXN3 -0.205 | EIF3F -0.154 | EIF3H 0.0602 | FAM105A 0.513 | OTUB1 -0.315 | OTUD4 0.184 | OTUD5 -0.222
active: BAP1 -3.5
